# In the library only some 5.3% were active in any assay of this set; here they are far more common.
# FMDV antiviral: antivirals against foot and mouth disease virus; 410,000 tested, 1.2% active; AID 1159524; Potency, µM (top dose mostly 57.9 µM), inactives show top-dose activity change, negative = inhibition, usual class: inhibitors; FMDV antiviral cell-based qHTS; calls by dose curve; tested in HEK293T cells; also: read-out not given here; nearly all actives have a fitted effect of over 45% in size
# Lassa entry inh: Lassa virus entry inhibition; 300,000 tested, 1.2% active; AID 540256; Lassa virus pseudotype entry inhibition, cell reporter; Potency, µM (series often up to 37.9 µM), for inactives: at the highest dose activity change, negative = inhibition, usual class: inhibitors; calls by dose curve; tested in HEK293 cells; also: nearly all actives have a fitted effect of over 50% in size
# HCV inh: blocks hepatitis C virus; Huh7.5.1 HCVcc-Cre infection, luciferase reporter, 44 h; Potency, µM (series often up to 41.8 µM), for inactives: top-dose activity change, negative = inhibition, hits mostly inhibitors; 340,000 tested, 3.4% active; AID 651820; active = well fitted inhibition curve with a large enough effect; inconclusive = small, poorly fitted or top-dose-only effect, or another doubt; inactive = no such curve, though single readings can be large or run the other way
#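 Infectious HCV cell culture screen: compound-treated cells (1,000/well, pre-plated 4 h) are infected with HCVcc-Cre at roughly 0.5 moi and grown 44 h. Infection is quantified by luciferase signal after 15 min substrate incubation at room temperature.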
# Vaccinia mCherry: inhibitors of vaccinia virus infection (mCherry reporter signal); Vaccinia virus mCherry reporter infection, fluorescence; Potency, µM (doses to about 36.5 µM), without a hit: at the highest dose activity change, negative = inhibition, usual class: inhibitors; 310,000 tested, 0.63% active; AID 720579; calls by dose curve; tested in A549 cells; also: nearly all actives have a fitted effect of over 35% in size
# Marburg entry inh: inhibitors of Marburg virus binding or cell entry | Marburg virus pseudotyped entry inhibition, cell reporter | Potency, µM (doses to about 37.8 µM), for the others: top-dose activity change, negative = inhibition, most hits filed as inhibitors | 300,000 tested, 1.8% active; calls by dose curve; tested in HEK293 cells
# VACV Venus inh: vaccinia inhibition (Venus reporter) | 330,000 tested, 0.46% active | Vaccinia virus Venus reporter expression, fluorescence | Potency, µM (doses to about 36.5 µM), for the others: at the top dose activity change, negative = inhibition, hits mostly inhibitors | AID 720580; calls by dose curve; tested in A549 cells; also: nearly all actives have a fitted effect of over 30% in size
# Starred values were filed as active, the others as inactive; i = inactive; u = inconclusive; x = not tested or not shown; ! = not confirmed by another sample; [ ] = remark or other dose. % is scaled to controls: 0 for no effect and ±100 for the full control effect; potency is read from the fitted curve at half-maximal effect.
SMILES,FMDV antiviral,Lassa entry inh,HCV inh,Vaccinia mCherry,Marburg entry inh,VACV Venus inh
COc1ccccc1NC(=O)c1ccc(S(=O)(=O)N(C)c2ccccc2)cc1,u,-23%,-8%,-3%,-2%,-12%
O=C(COc1ccc2c(c1)CCC2)Nc1ccccn1,-87%,11µM*,-10%,-18%,u,-3%
COc1ccc(-[n+]2c(C)cc(/C=C3\Sc4ccccc4N3C)cc2C)cc1,u,x,1.1µM*,x,x,x
CCOc1cc(/C=N/Nc2cccc(C(=O)O)c2)ccc1OC(=O)c1ccccc1,4µM*,u,2%,-12%,u,-7%
COc1ccc2c(c1)-c1nc(-n3ncc(C(=O)NC[C@@H]4CCCN5CCCC[C@H]45)c3C)ncc1CC2,-9%,x,x,13µM*,x,u
CCc1cc(C(=O)NC2CCCc3c2cnn3-c2cccc(C)c2C)n(C)n1 (centres undefined),28µM*,u,u,-27%,u,-13%
CNC(=S)N/N=C/c1cccc(OCc2ccccc2F)c1,-9%,4µM*,u,-5%,u,-25%
CCOc1ccc(Oc2c(/C=N/NC(N)=O)c(C)nn2-c2ccccc2)cc1,-19%,-17%[46.1 µM],-8%,i,u,-9%
CCOC(=O)C1=C(CSc2nc3c(cc2C#N)CN(C)CC3)OC(N)=C(C#N)C1c1ccc(Cl)cc1 (centres undefined),0%,8%,13µM*,x,u,-1%
O=C(COC(=O)c1ccccc1O)NC12CC3CC(CC(C3)C1)C2,-21%,-9%,-11%,-24%,u,-9%
COc1ccc(OC)c(NC(=O)c2cccc(NC(=O)c3ccco3)c2)c1,u,x,x,-11%,x,-18%
COc1ccc(N2CCN(C(=O)c3ccc(COc4ccc([N+](=O)[O-])cc4)o3)CC2)cc1,28µM*,u,u,-4%,u,-15%
COc1ccc(Br)c(/C=N/NC(=O)COc2ccc(-c3ccccc3)cc2)c1,7%,-8%,7.9µM*,-13%,4%[46.1 µM],-1%
O=C(Nc1ccc(Cc2ccncc2)cc1)c1ccc(Cl)c([N+](=O)[O-])c1,28µM*,-28%,-21%,x,0%,-12%
CCOC(=O)c1c(C)[nH]c(C)c1C(=O)COC(=O)c1ccc(Cl)c(S(=O)(=O)NCc2ccccc2)c1,u,-27%,7.1µM*,u,-16%[46.1 µM],u
COc1ccc(-c2cc(-c3ccc4c(c3)NC(=O)CO4)nc3c2COc2ccc(C)cc2-3)cc1,3%,12%[46.1 µM],x,-12%,-18%[46.1 µM],1%
Cn1c(Oc2ccccc2)nc2c1c(=O)n(Cc1ccc(Cl)cc1Cl)c(=O)n2C,-20%,-7%[46.1 µM],x,-4%,x,2%
NCCCC[C@@H](C(=O)NCCCCCCCCCCC(=O)N1CCNCC1)n1cc(CCO)nn1,-9%,x,-2%,i,x,-13%
COc1cc(NC(=O)CSc2nc3[nH]ncc3c(=O)n2-c2ccccc2)cc(OC)c1OC,-21%,x,x,-11%,x,u
CNc1cc(Cl)c2nonc2c1[N+](=O)[O-],13µM*,u,u,-27%,u,u
c1ccc(C(NCc2cccnc2)(c2ccccc2)c2ccccc2)cc1,u,8.2µM*,x,x,0%,x
COc1cc2nc(N3CCCC(O)C3)c(CNCc3ccccc3C(F)(F)F)cc2c(OC)c1OC (centres undefined),-5%,x,x,-11%,x,-18%
Cc1ccc(S(=O)(=O)Nc2ccccc2OC(C(=O)OC(C)(C)C)C(=O)OC(C)(C)C)cc1,-24%,x,x,u,x,-14%
CSc1ncc(C(=O)Nc2cc(C)cc(C)c2)c(-c2ccccc2)n1,-15%,20%[46.1 µM],x,-8%,x,-2%
O=C(CN1C(=O)c2cccnc2Oc2ccc(Cl)cc21)Nc1cccc(C(F)(F)F)c1,-1%,u,x,-28%,x,-19%
SMILES,FMDV antiviral,Lassa entry inh,HCV inh,Vaccinia mCherry,Marburg entry inh,VACV Venus inh
Cc1cc(C)cc(C(=O)C[n+]2cccc(Br)c2)c1,x,x,x,i,x,-14%
C=CCN1C[C@@H](C)N(C(c2ccc(C(=O)N(CC)CC)cc2)c2cccc(OC)c2)C[C@@H]1C (some centres undefined),-30%,x,21%,-6%,x,-18%
CCCS(=O)(=O)NCc1c(C)ncc2c1CCN(C(=O)c1cccc(-c3ccccc3F)c1)C2,7%,x,x,-3%,x,17%
O=C1/C(=N\S(=O)(=O)c2cccs2)C([n+]2ccc(CCCc3ccccc3)cc2)=C([O-])c2ccccc21,-23%,-4%,u,-5%,-27%,-2%
Cc1ccc(Cl)cc1N1CCN(C(=O)CCS(=O)(=O)c2ccc3c(c2)NC(=O)CO3)CC1,-27%,x,11µM*,x,x,x
O=C(NC(Nc1nc2ccc([N+](=O)[O-])cc2s1)(C(F)(F)F)C(F)(F)F)c1ccccc1Cl,2.5µM*,1.6µM*,0.56µM*,x,u,x
CCOc1ccccc1NC(=O)COn1nnc2ccccc21,8%,1%,13µM*,x,u,-12%
Nc1ncnc2c1ncn2[C@@H]1O[C@H](CNC(=O)[C@@H](N)Cc2ccc(C(=O)c3ccccc3)cc2)[C@@H](O)[C@H]1O,-25%,x,x,46%,x,1%
c1cnc2nc3c4ccccc4c4ccccc4c3nc2c1,-8%,u,2.8µM*,-15%,u,-10%
COc1ccc(C(=O)N(c2ccccc2)c2nccc3ccccc23)cc1OC,-11%,x,1.8µM*,7%,x,-3%
O=C(NCc1ccccc1)c1ccc(S(=O)(=O)N2CCCc3ccccc32)cc1,-5%,u,13µM*,x,u,x
CC1Cc2ccccc2C[N+]1(C)CC(=O)c1cccc([N+](=O)[O-])c1 (centres undefined),x,x,x,0%,x,-11%
CCS(=O)(=O)N1CCCC(C(=O)c2ccc(OC)cc2C)C1 (centres undefined),-13%,u,u,-19%,-9%[46.1 µM],-15%
CCN(CC(=O)Nc1ccccc1OC)C(=O)c1ccc(NS(=O)(=O)c2ccc(C(C)=O)cc2)cc1,158µM*,0%,8%,-8%,4%[46.1 µM],-6%
CCc1ccc(NCc2cc3cc(OC)c(OC)cc3n(CC(=O)Nc3cc(C)ccc3C)c2=O)cc1,17%,u,x,-18%,x,-19%
COc1ccc(-c2cccc(NC(=O)c3cccs3)c2)nn1,4%,-24%,3.5µM*,-2%,2%,-17%
CCCN(C(=O)C1CCN(S(=O)(=O)c2c(C)noc2/C=C/c2ccc(C)cc2)CC1)c1ccccc1F,-10%,u,x,-7%[7.34 µM],x,-8%[7.34 µM]
CCC12C=C(/C=C/c3ccccc3)C(CC)(C1)C(c1ccccc1)CC2=O (centres undefined),x,x,x,x,13%[14.2 µM],x
CCOC(=O)C1CCCN(S(=O)(=O)c2cc3c4c(c2)CCC(=O)N4CCC3)C1 (centres undefined),u,-28%[46.1 µM],u,i,u,-15%
COc1ccc(Nc2nc(-c3cccs3)nc3ccccc23)cc1S(=O)(=O)N1CCOCC1,u,x,2.8µM*,u,x,u
CCCCN1C(=O)c2ccc(C(=O)Nc3ccc(C)c(S(=O)(=O)N(C)C)c3)cc2C1=O,18µM*,-28%,u,-14%,u,-11%
O=C(Nc1ccc(N=Nc2ccccc2)c(NC(=O)C2CCCO2)c1)C1CCCO1 (centres undefined),35%,u,2µM*,-12%,u,u
Nc1c2c(nc3ccccc13)CCCC2,-10%,u,u,0%,u,-12%
COc1ccc(CCNC(=O)CCn2c(=O)c3cccn3c3ccc(F)cc32)cc1OC,-22%,7%[46.1 µM],x,-14%,x,-7%

# High-throughput results: PubChem BioAssay, National Center for Advancing Translational Sciences (NCATS)
